In PubChem BioAssay (Tox21):
Inconclusive results are not listed. Activity calls are given as the source filed them. Unless noted, the call rests on the fitted dose curve.

Tests used:
[1] = Nuclear factor erythroid 2-related factor 2/antioxidant responsive element (Nrf2/ARE) small molecule agonists: qHTS cell viability counter screen in human keratinocytes (AID 1919968; active means well fitted curve in the direction sought with a large enough effect in the repeat runs; an effect the other way counts as inactive or inconclusive; further: nearly all actives have a fitted effect of over 55% in size)
Summary of the method: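 Seed 1,500 KeratinoSens cells per well, then incubate 5 h at 37 C/5% CO2. Add compounds in DMSO and incubate 23 h. Add CellTiter-Fluor, wait 1 h and read fluorescence.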

[2] = Nuclear factor erythroid 2-related factor 2/antioxidant responsive element (Nrf2/ARE) small molecule agonists: luciferase reporter gene qHTS assay in human keratinocytes (AID 1919969); further: nearly all actives have a fitted effect of over 35% in size
[3] = molecular target: KiSS-1 receptor (Homo sapiens) (UniProt Q969F8); assay: Human kisspeptin (KISS1R) small molecule agonists, calcium flux assay in KISS1R-HEK293 cells (AID 1920064; active means well fitted curve in the direction sought with a large enough effect in the repeat runs; an effect the other way counts as inactive or inconclusive)
Summary of the method: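 Cells plated and incubated 18 h; dye added, 1 h at 37 C; compounds in DMSO pinned in; signal read at 480/540 nm every second for 3 min. Each compound tested at 15 concentrations in triplicate.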

[4] = G protein-coupled receptor (GPCR) small molecule agonists, calcium flux assay: HEK293 wild type cell line counter screen (AID 1920065)
Summary of the method: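 Counter-screen of the Tox21 10K library for non-specific calcium release: dye-loaded cells received compounds in DMSO and were monitored by kinetic fluorescence (480/540 nm, 3 min). Fifteen concentrations, run in triplicate.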

[5] = p53 small molecule agonists, cell-based qHTS assay with human liver microsomes (AID 1963577);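 further: p53 response element beta-lactamase reporter cells with liver microsomes plus NADPH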
Summary of the method: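 p53RE-bla cells; 5 h settle, 37 C/5% CO2; cpd + HLM 0.5 mg/mL + NADPH 0.5 mg/mL (final); 16 h 37 C; LiveBLAzer 2 h RT dark; fluorescence readout.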

[6] = p53 small molecule agonists, cell-based qHTS assay with rat liver microsomes (AID 1963578)
Summary of the method: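 Rat liver microsome activation: microsomes 0.5 mg/mL, NADPH 0.5 mg/mL final; p53RE-bla cells, 16 h 37 C; LiveBLAzer readout, 2 h RT dark.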

[7] = p53 small molecule agonists, cell-based qHTS assay with human liver microsomes: qHTS cell viability counter screen (AID 1963579); further: nearly all actives have a fitted effect of over 45% in size
Summary of the method: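 Luminescent CellTiter-Glo read-out, 30 min at room temperature, gauged cytotoxicity in p53RE-bla cells exposed 16 h at 37 C to DMSO-dissolved compounds with metabolic activation by human liver microsomes and NADPH, each 0.5 mg/mL final.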

[8] = p53 small molecule agonists, cell-based qHTS assay with rat liver microsomes: qHTS cell viability counter screen (AID 1963580); further: nearly all actives have a fitted effect of over 45% in size
Summary of the method: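 Intracellular ATP, by CellTiter-Glo luminescence, defines viability. HCT-116 p53RE-bla cells, 4,000 per well, were compound-treated in the presence of rat liver microsomes and NADPH for 16 h at 37 C.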

[9] = p53 small molecule agonists, cell-based qHTS assay: qHTS cell viability counter screen (AID 1963581); further: nearly all actives have a fitted effect of over 45% in size
Summary of the method: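 Cells: HCT-116 with p53 response element-driven beta-lactamase. Treatment: 16 h, 37 C, compounds in DMSO. Read: CellTiter-Glo luminescence after 30 min RT.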

[10] = p53 small molecule agonists, cell-based qHTS assay (AID 1963582; active means well fitted activation curve with a large enough effect in the signal ratio in the repeat runs, not every such curve was filed as active; the % refers to the signal ratio)
Summary of the method: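 Quantitative HTS in p53RE-bla cells: after a 5 h settling period, compounds delivered in DMSO were left on cells for 16 h at 37 C, and reporter induction was measured as fluorescence following 2 h substrate loading.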

[11] = molecular target: 5-hydroxytryptamine receptor 2A (Homo sapiens) (UniProt P28223); assay: 5-hydroxytryptamine receptor 2A (HTR2A) small molecule agonists, cell-based qHTS assay (AID 1963587); further: nearly all actives have a fitted effect of over 30% in size
Summary of the method: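 Kinetic calcium-flux fluorescence (2 min, 1 sec intervals) after compound addition in agonist mode. HTR2A-CHO cells were cultured 18 h, then dye-loaded 1 h at 37 C.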

[12] = molecular target: Muscarinic acetylcholine receptor M1 (Homo sapiens) (UniProt P11229); assay: Cholinergic receptor muscarinic 1 (CHRM1) small molecule antagonists, cell-based qHTS assay (AID 1963588); further: nearly all actives have a fitted effect of over 40% in size
Summary of the method: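 CHRM1-CHO calcium-flux assay, antagonist mode. Cells were seeded 18 h, dye-loaded 1 h at 37 C and given compound for 5 min at RT, then acetylcholine was added at 50nM. FDSS fluorescence was read 3 min; 15 concentrations, three runs.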

[13] = molecular target: Muscarinic acetylcholine receptor M1 (Homo sapiens) (UniProt P11229); assay: Cholinergic receptor muscarinic 1 (CHRM1) small molecule agonists, cell-based qHTS assay (AID 1963589); further: nearly all actives have a fitted effect of over 35% in size
Summary of the method: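 Agonist-mode qHTS in CHO cells stably carrying human muscarinic M1. Intracellular calcium is tracked by fluorescence every second after compound transfer; each compound runs at 15 concentrations in three independent runs.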

[14] = cAMP Responsive Elements (CRE) small molecule agonists, cell-based qHTS assay (AID 1963590)
Summary of the method: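 Agonist mode qHTS in CRE-bla HEK 293T cells: compounds dosed from DMSO for 3 h at 37 C/5% CO2, followed by LiveBLAzer B/G FRET substrate for 2 h at room temperature.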

[15] = cAMP Responsive Elements (CRE) small molecule antagonists, cell-based qHTS assay (AID 1963591; active means well fitted inhibition curve with a large enough effect in the signal ratio in the repeat runs, not every such curve was filed as active; the % refers to the signal ratio)
Summary of the method: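 Antagonist mode: test compounds are co-incubated with the adenylyl cyclase activator NKH477 (0.25 uM final) on CRE-bla HEK293T cells for 3 h at 37 °C, followed by LiveBLAzer substrate loading.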

[16] = molecular target: D(2) dopamine receptor (Homo sapiens) (UniProt P14416); assay: Dopamine D2 receptor (DRD2) small molecule agonists, cell-based qHTS assay (AID 1963594); further: nearly all actives have a fitted effect of over 35% in size
Summary of the method: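 cAMP accumulation in DRD2-HEK293 cells measured by HTRF after 1 h detection; compounds added 10 min before NKH477 (200nM […]) forskolin-analogue stimulation, 30 min at room temperature, with Ro20-1724 present at 0.1 mM final.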

[17] = molecular target: D(2) dopamine receptor (Homo sapiens) (UniProt P14416); assay: Dopamine D2 receptor (DRD2) small molecule antagonists, cell-based qHTS assay (AID 1963595; active means well fitted inhibition curve with a large enough effect in the signal ratio in the repeat runs, with a control signal flat; the % refers to the signal ratio)
Summary of the method: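 HEK293 cells stably expressing DRD2 were preincubated with 0.1 mM Ro20-1724, then with compound for 10 min at room temperature. Cells were stimulated with 200 nM NKH477 plus 12 nM quinpirole for 30 min, and cAMP was read by HTRF.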

[18] = molecular target: 5-hydroxytryptamine receptor 2A (Homo sapiens) (UniProt P28223); assay: 5-hydroxytryptamine receptor 2A (HTR2A) small molecule antagonists, cell-based qHTS assay (AID 1963586); further: nearly all actives have a fitted effect of over 45% in size
Summary of the method: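 Antagonist-mode intracellular calcium assay: DOI (4 nM) added after 5 min compound pre-incubation at room temperature to dye-loaded HTR2A-CHO cells. Fluorescence followed for 3 min, sampled every second.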

[19] = molecular target: Beta-2 adrenergic receptor (Homo sapiens) (UniProt P07550); assay: Adrenergic beta2 receptor (ADRB2) small molecule antagonists, cell-based qHTS assay (AID 1963592); further: series mostly up to about 92 µM; nearly all actives have a fitted effect of over 50% in size
Summary of the method: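 Cells (CHO, stable ADRB2 overexpression) incubated 18-20hr at 37C; compounds added from DMSO; agonist mix (1nM isoproterenol, 100uM IBMX, 25uM Ro-20-1724) added; 0.5hr RT; d2-cAMP and anti-cAMP-cryptate added; 1hr RT; 665/615 nm read.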

[20] = molecular target: Beta-2 adrenergic receptor (Homo sapiens) (UniProt P07550); assay: Adrenergic beta2 receptor (ADRB2) small molecule agonists, cell-based qHTS assay (AID 1963593);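 further: CHO cells stably overexpressing human ADRB2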
Summary of the method: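 CHO cells stably over-expressing ADRB2 were plated overnight at 37C, then dosed with compounds plus a stimulation mix containing 100uM IBMX and 25uM Ro-20-1724 for 0.5hr at room temperature. cAMP was measured by HTRF competition, 1hr.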
On the % scale 0 is the no-effect control and ±100 the full control effect.

5-hydroxytryptamine receptor 2A (Homo sapiens), sequence (P28223 whole entry, looked up): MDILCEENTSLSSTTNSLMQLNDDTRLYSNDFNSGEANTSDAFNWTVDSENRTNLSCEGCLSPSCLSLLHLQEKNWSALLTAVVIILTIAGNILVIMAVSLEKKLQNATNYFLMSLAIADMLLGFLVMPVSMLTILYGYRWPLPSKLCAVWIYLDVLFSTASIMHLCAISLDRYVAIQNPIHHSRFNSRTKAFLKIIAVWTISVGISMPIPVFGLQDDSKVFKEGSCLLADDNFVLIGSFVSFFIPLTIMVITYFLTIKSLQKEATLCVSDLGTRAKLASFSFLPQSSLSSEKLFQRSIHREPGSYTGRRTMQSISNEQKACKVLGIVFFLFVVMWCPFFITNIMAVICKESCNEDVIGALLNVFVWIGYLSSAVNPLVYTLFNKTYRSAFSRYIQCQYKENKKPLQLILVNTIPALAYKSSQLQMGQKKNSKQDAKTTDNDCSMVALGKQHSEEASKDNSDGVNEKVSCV
KiSS-1 receptor (Homo sapiens), sequence (Q969F8 whole entry, looked up): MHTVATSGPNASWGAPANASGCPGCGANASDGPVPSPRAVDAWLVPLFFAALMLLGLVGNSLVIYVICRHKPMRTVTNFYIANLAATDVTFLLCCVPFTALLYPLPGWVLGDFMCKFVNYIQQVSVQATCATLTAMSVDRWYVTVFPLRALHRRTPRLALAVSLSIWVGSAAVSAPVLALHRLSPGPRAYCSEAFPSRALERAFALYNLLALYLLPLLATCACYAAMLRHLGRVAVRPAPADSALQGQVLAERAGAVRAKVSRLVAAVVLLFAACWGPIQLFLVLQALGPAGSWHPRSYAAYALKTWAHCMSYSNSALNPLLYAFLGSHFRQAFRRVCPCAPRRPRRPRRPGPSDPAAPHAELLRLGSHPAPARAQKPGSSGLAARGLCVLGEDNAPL
Beta-2 adrenergic receptor (Homo sapiens), sequence (P07550 whole entry, looked up): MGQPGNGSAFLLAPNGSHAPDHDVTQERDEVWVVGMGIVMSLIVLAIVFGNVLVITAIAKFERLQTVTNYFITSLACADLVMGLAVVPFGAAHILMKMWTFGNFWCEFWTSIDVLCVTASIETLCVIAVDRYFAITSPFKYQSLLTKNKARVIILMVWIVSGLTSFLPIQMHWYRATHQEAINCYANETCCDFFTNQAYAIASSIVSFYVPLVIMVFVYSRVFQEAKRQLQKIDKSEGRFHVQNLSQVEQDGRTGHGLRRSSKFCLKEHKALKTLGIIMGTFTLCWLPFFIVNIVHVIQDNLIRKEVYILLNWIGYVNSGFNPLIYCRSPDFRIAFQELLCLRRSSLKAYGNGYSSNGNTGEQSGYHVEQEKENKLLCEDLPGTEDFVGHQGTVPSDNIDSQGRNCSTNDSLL
D(2) dopamine receptor (Homo sapiens), sequence (P14416 whole entry, looked up): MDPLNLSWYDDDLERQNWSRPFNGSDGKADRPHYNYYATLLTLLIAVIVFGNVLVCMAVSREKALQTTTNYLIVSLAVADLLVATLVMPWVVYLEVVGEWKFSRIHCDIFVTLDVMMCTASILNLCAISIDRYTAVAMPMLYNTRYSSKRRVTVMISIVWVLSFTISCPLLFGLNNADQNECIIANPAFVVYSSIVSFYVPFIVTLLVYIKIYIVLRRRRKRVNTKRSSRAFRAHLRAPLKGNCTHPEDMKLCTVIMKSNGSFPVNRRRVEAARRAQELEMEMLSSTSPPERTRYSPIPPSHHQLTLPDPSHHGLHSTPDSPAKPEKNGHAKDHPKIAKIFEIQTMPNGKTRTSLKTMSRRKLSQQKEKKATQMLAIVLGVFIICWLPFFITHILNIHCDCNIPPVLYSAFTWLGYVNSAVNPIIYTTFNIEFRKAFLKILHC
Muscarinic acetylcholine receptor M1 (Homo sapiens), sequence (P11229 whole entry, looked up): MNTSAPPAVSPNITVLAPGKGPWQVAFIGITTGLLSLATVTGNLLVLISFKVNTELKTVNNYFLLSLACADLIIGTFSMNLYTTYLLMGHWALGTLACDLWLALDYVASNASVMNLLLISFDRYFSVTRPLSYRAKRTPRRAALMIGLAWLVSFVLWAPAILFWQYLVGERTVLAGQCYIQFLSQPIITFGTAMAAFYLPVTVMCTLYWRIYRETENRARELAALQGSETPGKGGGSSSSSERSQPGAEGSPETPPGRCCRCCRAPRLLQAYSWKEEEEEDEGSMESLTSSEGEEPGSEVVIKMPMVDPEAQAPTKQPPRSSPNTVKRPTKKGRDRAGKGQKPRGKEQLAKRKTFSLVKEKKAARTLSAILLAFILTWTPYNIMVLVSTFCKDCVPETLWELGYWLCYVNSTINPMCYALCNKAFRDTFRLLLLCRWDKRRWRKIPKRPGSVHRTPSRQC

Cc1ccc(C)o1
inactive: Potency [1] | Potency [2] | Potency [3] | Potency [4] | Potency [5] | Potency [6] | Potency [7] | Potency [8] | Potency [9] | Potency [10] | Potency [11] | Potency [12] | Potency [13] | Potency [14] | Potency [15] | Potency [16] | Potency [17]

Cc1ccccc1S(N)(=O)=O
inactive: Potency [1] | Potency [2] | Potency [3] | Potency [4] | Potency [5] | Potency [6] | Potency [7] | Potency [8] | Potency [9] | Potency [10] | Potency [18] | Potency [11] | Potency [12] | Potency [13] | Potency [14] | Potency [15] | Potency [16] | Potency [17]

CC(=O)Nc1ccc(N=Nc2cc(C)ccc2O)cc1
inactive: Potency [1] | Potency [2] | Potency [3] | Potency [4] | Potency [5] | Potency [6] | Potency [7] | Potency [8] | Potency [9] | Potency [10] | Potency [18] | Potency [11] | Potency [12] | Potency [13] | Potency [15] | Potency [19] | Potency [16] | Potency [17]

CCOC(=O)CCC(C)=O
inactive: Potency [1] | Potency [2] | Potency [3] | Potency [4] | Potency [5] | Potency [6] | Potency [7] | Potency [8] | Potency [10] | Potency [18] | Potency [11] | Potency [13] | Potency [14] | Potency [15] | Potency [19] | Potency [16] | Potency [17]

CC(=O)C(C)O (centres undefined)
inactive: Potency [1] | Potency [2] | Potency [3] | Potency [4] | Potency [5] | Potency [6] | Potency [7] | Potency [8] | Potency [9] | Potency [10] | Potency [18] | Potency [11] | Potency [12] | Potency [13] | Potency [14] | Potency [19] | Potency [20] | Potency [17]

N[C@H](C(=O)O)c1ccc(O)cc1
inactive: activity change, negative = cytotoxicity [1] 7.62% [at 19 µM] | activity, positive = activation [2] 16.5% [at 19 µM] | activation [3] 3.74% [at 15.8 µM] | activation [4] 0.205% [at 11.8 µM] | activation [5] 0.205% [at 13.5 µM] | activation [6] 0.317% [at 13.6 µM] | activity change, negative = cytotoxicity [7] 0.34% [at 13.5 µM] | activation [10] -1.96% [at 13.5 µM] | activity, negative = inhibition [18] 57.4% [at 12.7 µM] | activation [11] -0.912% [at 15.9 µM] | activity, negative = inhibition [12] 8.36% [at 12.6 µM] | activation [13] 0.717% [at 15.8 µM] | activation [14] -0.179% [at 19 µM] | activity change, negative = inhibition [15] 0.811% [at 18.9 µM] | activity change, negative = inhibition [19] -0.335% [at 19 µM] | activation [20] 19.3% [at 19 µM] | activation [16] -12.3% [at 19 µM] | activity change, negative = inhibition [17] 7.69% [at 18.9 µM]

CCOC(OCC)C(=O)c1ccccc1
inactive: Potency [1] | Potency [2] | Potency [3] | Potency [4] | Potency [5] | Potency [6] | Potency [7] | Potency [9] | Potency [10] | Potency [18] | Potency [12] | Potency [13] | Potency [14] | Potency [15] | Potency [19] | Potency [20] | Potency [16] | Potency [17]
